Shown are actives, neighbours in structure and some others; about 12% of the full set was active somewhere.
AmpC detergent = qHTS Inhibitors of AmpC Beta-Lactamase (assay with detergent); P00811; AmpC hydrolysis of nitrocefin, absorbance 480 nm, 0.01% Triton; Potency, µM (highest dose often 114 µM), for the others: at the top dose activity change, negative = inhibition, most hits filed as inhibitors; actives 0.041% (n = 370,000); AID 485294, 2010;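 also: 0% = no-compound wells and -100% = no-enzyme wells; nearly all actives have a fitted effect of over 25% in size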
Target sequence (P00811 whole entry, looked up): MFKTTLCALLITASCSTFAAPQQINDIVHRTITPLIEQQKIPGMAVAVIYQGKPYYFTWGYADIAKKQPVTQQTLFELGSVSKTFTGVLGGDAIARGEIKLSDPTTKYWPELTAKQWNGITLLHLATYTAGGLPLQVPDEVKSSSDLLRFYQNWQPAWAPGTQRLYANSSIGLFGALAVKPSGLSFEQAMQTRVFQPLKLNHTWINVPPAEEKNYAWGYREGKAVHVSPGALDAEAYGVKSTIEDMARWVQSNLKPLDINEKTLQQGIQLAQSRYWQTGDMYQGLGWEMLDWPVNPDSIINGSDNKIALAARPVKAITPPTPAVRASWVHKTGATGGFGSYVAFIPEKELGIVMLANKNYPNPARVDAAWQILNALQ
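20 mM phosphate pH 7.0 + 0.01% (detergent screen) or 0.0001% Triton X-100; 5.3 nM AmpC reagent; cpd preinc 15 min RT; nitrocefin (800 uM stock) to start; A480 q20 s × 4 min; Activity was normalised to no-enzyme and no-compound control wells.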
Sm TGR block = qHTS Assay for the Inhibitors of Schistosoma Mansoni Peroxiredoxins; purified TGR, DTNB reduction, TNB absorbance 405 nm; Potency, µM (series often up to 114 µM), without a hit: top-dose activity change, negative = inhibition, hits mostly inhibitors; actives 3% (n = 360,000); AID 485364, 2010; also: % is scaled to controls: 0 for no effect and ±100 for the full control effect; nearly all actives have a fitted effect of over 60% in size
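First, TGR (20 nM dispensed) and NADPH were mixed with compound. Second, a 15 min room-temperature incubation followed. Third, further NADPH and then DTNB were added to start the reaction. Finally, TNB absorbance was monitored kinetically.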
AmpC no deterg = qHTS Inhibitors of AmpC Beta-Lactamase (assay without detergent); AmpC nitrocefin hydrolysis, absorbance 480 nm, 0.0001% Triton; Potency, µM (doses to about 57.1 µM), inactives show at the top dose activity change, negative = inhibition, usual class: inhibitors; actives 0.52% (n = 330,000); AID 485341, 2010;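 also: plate controls were no compound for no effect and no enzyme for full effect; nearly all actives have a fitted effect of over 20% in size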
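AmpC (5.3 nM in the dispensed reagent) in 20 mM phosphate pH 7.0 with 0.01% (detergent screen) or 0.0001% Triton X-100 was preincubated with compounds for 15 min at room temperature. Nitrocefin was then added from an 800 uM solution, and hydrolysis was followed at 480 nm.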
Pf growth 48h = Primary qHTS for delayed death inhibitors of the malarial parasite plastid, 48 hour incubation; P. falciparum luciferase growth in erythrocytes, 48 h; actives 5.9% (n = 310,000); Potency, µM (doses to about 28.7 µM), for the others: at the top dose activity change, negative = inhibition, usual class: inhibitors; also: % is scaled to controls: 0 for no effect and ±100 for the full control effect
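In quantitative HTS format, infected erythrocytes bearing luciferase-reporter parasites were treated for a single generation at 37 C. Luminescence after adding detection reagent served as the growth measure.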
Pf growth 96h = Primary qHTS for delayed death inhibitors of the malarial parasite plastid, 96 hour incubation. P. falciparum luciferase reporter growth, 96 h. Potency, µM (top dose mostly 28.7 µM), for the others: at the highest dose activity change, negative = inhibition, hits mostly inhibitors. actives 6.9% (n = 320,000). AID 504834, 2011; also: % is scaled to controls: 0 for no effect and ±100 for the full control effect
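P. falciparum expressing integrated firefly luciferase grown in erythrocytes (2% hematocrit, 0.05% parasitemia final) with compounds for 96 hours at 37 C, 5% CO2. Growth inhibition read as loss of luminescence after adding luciferase detection reagent.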
SARS PLP yeast = qHTS of Yeast-based Assay for SARS-CoV PLP. S. cerevisiae expressing SARS-CoV PLpro, growth rescue. Potency, µM (titrated, usually from 32.9 µM), for the others: at the top dose activity, positive = growth rescue, usual class: activators. actives 0.19% (n = 330,000); calls by dose curve; also: 0% is about no effect; nearly all actives have a fitted effect of over 55% in size
* marks the source's active call; other numbers are inactive results; ? = inconclusive; . = no result given; [ ] = dose if it differs, or a comment. Unless noted, calls follow the shape of the dose curve; as a rule, active = well fitted curve in the direction sought with a large enough effect; inconclusive = small, poorly fitted or top-dose-only effect, or another doubt; inactive = no such curve, though single readings can be large; an effect the other way counts as inactive or inconclusive. Potency is read from the fitted curve at half-maximal effect.

SMILES | AmpC detergent | Sm TGR block | AmpC no deterg | Pf growth 48h | Pf growth 96h | SARS PLP yeast
COC(=O)C1CCN(C(=O)COc2ccc(N(C)S(=O)(=O)c3ccc(C)cc3)cc2)CC1 | -1.6% | -12.5% | 129.2% | 13.1µM* | ? | -1.4%
COc1ccc(-c2noc(N3CCCC(C(=O)Nc4ccccc4F)C3)n2)cc1 (centres undefined) | ? | -17.2% | 0.4% | 4.9% | 10.4µM* | -6.8%
COC(=O)COc1cccc2c(=O)n(CC(=O)N3CCCc4ccccc43)ccc12 | ? | 1.5% | 0.631µM* | 15.8% | 6.3% | -2.1%
O=C(CSc1ccccc1)Nc1ccc(N2CCOCC2)c(F)c1 | -1.2% | -0.2% | 5.6% | 92.8% | 85.7% | 1.1%
Cc1cccc(-c2cc3nc(-c4ccccc4)cc(=O)n3[nH]2)c1 | -4.0% | -0.7% | -38.1% | 7.6% | -5.0% | -1.0%
CCc1c(C)nc(Nc2nc(C)c3ccc(OC)cc3n2)[nH]c1=O | -4.8% | 2.0% | -11.7% | . | 7.38µM* | -0.1%
COc1cc(-c2noc(-c3ccc(NCc4cccnc4)c([N+](=O)[O-])c3)n2)cc(OC)c1OC | 21.8% | 0.6% | . | . | . | .
CCOC(=O)C1=C(CS(=O)(=O)c2c(C)cc(C)cc2C)NC(=O)NC1c1cccc(OC)c1 (centres undefined) | 18.9% | 4.8% | . | . | . | .
O=C1CCCC(=O)C1C1c2ccccc2CCN1C(=O)CCl (centres undefined) | -6.9% | 44.7µM* | -14.9% | 27.2% | ? | 3.2%
Cc1ccccc1CNC(=O)c1cc2cc(S(=O)(=O)N3CCCCC3)ccc2n1C | -3.0% | 6.4% | . | . | . | .
CS(=O)(=O)Nc1ccc(C(=O)NCCSCc2c(F)cccc2Cl)cc1 | 6.0% | 10.7% | -14.2% | -0.3% | ? | -2.1%
O=C(/C=C/c1cccc(C(F)(F)F)c1)NNC(=O)c1ccncc1 | -8.8% | -0.9% | 48.9% | -2.6% | 3.4% | -2.1%
CN(C(=S)NC(=O)c1ccc(F)cc1)C1CCCCC1 | 3.9% | 3.4% | -24.7% | ? | ? | 5.7%
CN(C)CCCNc1ncnc2oc(-c3ccccc3)c(-c3ccccc3)c12 | -8.5% | 12.4% | 18.0% | 16.5µM* | 13.1µM* | 0.4%
O=C(CCCCn1c(=O)c2ccccc2n(Cc2cccc(F)c2)c1=O)NCc1ccc2c(c1)OCO2 | 2.8% | -0.6% | . | . | . | .
O=C1[C@H]2CCCC[C@H]2C(=O)N1CCCCN1CCN(c2nsc3ccccc23)CC1 | . | . | . | ? | 12µM* | .
Cc1cccc(NC(=O)c2nc[nH]c2C(=O)N2CCN(c3ccccc3)CC2)c1 | . | . | -24.8% | . | . | -5.3%
c1ccc(C2C3=C(Nc4ncnn42)c2ccccc2CCC3)cc1 (centres undefined) | -11.3% | -1.7% | -19.3% | -6.7% | 5.22µM* | 0.2%
Cc1cc(C(=O)CS(=O)(=O)c2ccc(Cl)cc2)cc(C)c1O | 4.7% | 4.47µM* | -46.9% | -16.2% | 14.6% | 1.3%
O=S(=O)(c1cccs1)N1CN(C2CCCCC2)c2nc3ccccc3nc21 | 0.9% | -22.9% | -33.4% | 11.7µM* | 5.22µM* | -2.6%
CCOc1ccc(CO[C@@H]2O[C@H](CO)[C@@H](O)[C@H](O)[C@H]2NC(C)=O)cc1OC | -1.0% | 1.3% | -4.2% | 34.9% | ? | 2.0%
CCOc1ccccc1CNc1nc2nc(C)c(CC(=O)OC)c(=O)n2[nH]1 | -3.9% | -0.2% | . | . | . | .
O=C1CC(c2ccc(F)cc2)CC2=C1C(c1ccc([N+](=O)[O-])o1)Nc1ccccc1N2 (centres undefined) | 3.7% | 15.8µM* | -26.5% | ? | ? | 0.2%
CCOCCCn1c(=S)[nH]c2cc(C(=O)NCCCN(CC)CC)ccc2c1=O | -7.0% | -15.1% | -22.7% | -4.9% | ? | -5.2%
COc1ccc(CNC(=O)CCc2cn(C)c3ccccc23)cc1 | 2.9% | -3.4% | . | . | . | .
SMILES | AmpC detergent | Sm TGR block | AmpC no deterg | Pf growth 48h | Pf growth 96h | SARS PLP yeast
Cc1c(Cl)c([N+](=O)[O-])nn1CC(=O)NCc1ccco1 | -13.1% | 0.0% | -14.2% | 12.5% | 1.47µM* | -4.0%
CC(=O)c1cccc(S(=O)(=O)N2CCn3cccc3C2C)c1 (centres undefined) | ? | 31.6µM* | -6.6% | ? | -22.2% | -1.0%
O=C1C=C(NCCN2CCOCC2)C(=O)c2cnccc21 | -11.3% | -25.9% | -15.8% | 1.47µM* | 1.65µM* | -51.6%
CCc1ccc(N2CC(c3nc4ccccc4n3Cc3ccccc3C)CC2=O)cc1 (centres undefined) | -1.5% | -7.9% | . | . | . | .
COc1ccc(C(CC(=O)c2ccc(C)cc2)C(C#N)C#N)cc1OC (centres undefined) | -18.2% | ? | 5.5% | 13.1µM* | 22.2% | -8.6%
CN(C)c1ccc(-c2ccc([C@H]3[C@@H]4C=CCC[C@@]4(C)C(=O)N3Cc3ccccc3)c(F)c2)cc1 | 2.0% | 2.9% | 1.5% | 9.28µM* | ? | -0.4%
O=C(Nc1ccccc1)NC1CCS(=O)(=O)C1 (centres undefined) | -0.1% | -3.7% | -12.3% | 9.6% | 9.28µM* | 14.6%
Cc1ccc(C(C(=O)NC2CCCC2)N(Cc2ccco2)C(=O)CCC(=O)Nc2cc(C)on2)cc1 (centres undefined) | 2.0% | -17.8% | 0.9% | ? | 13.1µM* | ?
COc1cccc(NC(=O)CN(C)C(=O)c2cn(-c3ccccc3)nc2-c2cccs2)c1 | 0.0% | -0.7% | -12.7% | ? | -25.6% | -4.4%
COc1ccc(C(=O)COC(=O)CCn2nnc(-c3cccc(O)c3OC)n2)cc1 | -1.5% | 4.3% | -23.2% | -6.8% | 11.7µM* | 0.3%
CCN(CC)CC(O)Cn1c2ccccc2c2ccccc21 (centres undefined) | -1.8% | -6.5% | -14.1% | ? | . | -3.0%
COc1ccc(CCNC(=O)Cn2cnc3c(cnn3C(C)(C)C)c2=O)cc1OC | 0.1% | 4.3% | 0.3% | 6.9% | 10.4µM* | -0.9%
CN1CCN(c2nc(Nc3ccc(F)cc3)nc(Nc3ccc(F)cc3)n2)CC1 | -8.1% | 1.9% | 78.2% | -3.2%[0.00184 µM] | 5.6% | -0.1%
Cc1ccc2cccnc2c1NC(=S)NC(=O)c1ccccc1 | 0.3% | 35.5µM* | -27.0% | ? | ? | 1.0%
CC1=C(C(=O)Nc2ccccc2)C(CC(C)C)n2nc(SCc3ccccc3C)nc2N1 (centres undefined) | 15.0% | -4.1% | . | . | . | .
C#CCOc1ccc(CNC[C@H]2O[C@@H](n3cnc4c(N)ncnc43)[C@H](O)[C@@H]2O)cc1 | . | . | -14.8% | . | . | -1.8%
COc1ccc(C2C(C#N)=C(N)Oc3c2oc(CO)cc3=O)cc1 (centres undefined) | 0.0% | -3.5% | 2.3% | 10.0% | 0.0% | -0.3%
Cc1ccc(-n2c(=O)c3c4c(sc3n(CC(=O)C(C)(C)C)c2=O)CCCCC4)cc1C | -2.5% | -0.9% | . | . | . | .
CCS(=O)(=O)N1CCCC(C(=O)NCCOC)C1 (centres undefined) | 2.7% | -2.7% | . | . | . | .
Cc1ccccc1Nc1nc(N)nc(COC(=O)c2c(C)noc2C)n1 | . | . | -15.6% | . | . | 0.2%
OC(COc1ccccc1)CN1CCN(C(c2ccccc2)c2ccccc2)CC1 (centres undefined) | 0.1% | 25.9% | 55.0% | ? | 18.9% | 12.2%

Screening results from PubChem.
